# Only some compounds are listed: those with a hit (about 2.7% of all), similar ones and a draw of the others.
# MPTP inh – permeability transition pore inhibition | inhibition, % at 10 µM | 360,000 compounds, 1.4% hits | isolated mouse mitochondria, Ca2+ swelling absorbance, 30 min;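 active = inhibition of 50% or more, scaled per plate between neutral and stimulator controls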;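 note: 0% = DMSO wells given calcium and 100% = 1 mM EGTA wells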
# F508del corr – correctors of CFTR F508del function in bronchial epithelial cells; CFBE cells, YFP halide quenching; stimulated with forskolin plus potentiator P3; % fluorescence drop versus neutral controls; activity (quench increase), % at 7.58 µM; 350,000 compounds, 0.36% hits; AID 720511;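 active = mean added fluorescence quench of at least 8% versus neutral control, with both replicates also reaching 8%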;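 note: cells transiently co-express mutant CFTR-F508del with the halide-sensitive YFP; corrector assay measuring rescue of mutant channel to the surface after 24 h compound exposure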
# SKN-1 inh – C. elegans SKN-1 inhibition; C. elegans VP596 Pgst-4::GFP/RFP ratio, acrylamide-induced, 24 h; inhibition, % at 21.8 µM; 360,000 compounds, 0.49% hits; AID 624304;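 active = interference check ratio from 0.5 to 1.5 plus GFP to RFP signal ratio inhibition reaching or exceeding a fixed threshold, cut at about 30% in these data, passing the limit was not always enough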
# ATG4B inh – ATG4B (human) cysteine protease inhibition. Q9Y4P1. ATG4B cleavage of LC3-PLA2, NBD-HPC fluorescence, 1 h. inhibition, % at 8.33 µM. 340,000 compounds, 0.51% hits; in the data active = inhibition above about 40%
# Target sequence (Q9Y4P1 whole entry, looked up): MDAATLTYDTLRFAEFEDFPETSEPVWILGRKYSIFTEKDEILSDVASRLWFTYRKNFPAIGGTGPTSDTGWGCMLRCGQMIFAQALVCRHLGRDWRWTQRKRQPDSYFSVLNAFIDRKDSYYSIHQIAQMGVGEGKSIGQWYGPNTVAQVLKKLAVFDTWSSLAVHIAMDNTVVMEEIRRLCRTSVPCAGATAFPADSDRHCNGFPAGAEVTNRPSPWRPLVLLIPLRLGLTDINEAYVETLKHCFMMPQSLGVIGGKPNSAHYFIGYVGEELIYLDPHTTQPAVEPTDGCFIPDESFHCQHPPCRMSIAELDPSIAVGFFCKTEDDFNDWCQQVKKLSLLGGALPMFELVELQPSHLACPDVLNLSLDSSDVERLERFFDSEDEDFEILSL
# CendR NRP1 mod – alters CendR peptide binding to human NRP-1; 360,000 compounds, 0.85% hits; FAM-RPARPAR peptide binding to NRP-1, fluorescence polarization; O14786; inhibition, % at 25 µM;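 active = inhibition or corrected inhibition above about 18%, plus a signal ratio from 0.5 to 1.5, limit read from the data, passing the limit was not always enough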
# Rh123 counter – mitochondrial membrane potential, counter-screen; shares compounds with MPTP inh; isolated mitochondria, Rhodamine 123 fluorescence; inhibition, % at 10 µM; 5,000 compounds, 78% hits; in the data active = inhibition above about 22%;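 note: 0% = DMSO vehicle and 100% = positive control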
# MPTP abs DR – dose response confirmation of mitochondrial permeability transition pore inhibitors | 780 compounds, 58% hits | isolated mitochondria swelling, absorbance | IC50, µM | shares compounds with MPTP inh | AID 651561; in the data active = IC50 below about 20 µM
# MPTP cs DR – counter-screen for mitochondrial permeability transition pore inhibitors, dose response | isolated mitochondria counterscreen, fluorescence read-out | shares compounds with MPTP inh | IC50, µM | 780 compounds, 49% hits; in the data active = IC50 below about 80 µM
# * hit, by the source's call; i = inactive; / = not tested or not shown; ! = repeats disagree.
SMILES,MPTP inh,F508del corr,SKN-1 inh,ATG4B inh,CendR NRP1 mod,Rh123 counter,others
COc1ccc(/C(C)=N/OCC(=O)N=Nc2c(O)[nH]c3ccc(Br)cc23)cc1,57*,/,8,-6,-13,0,MPTP abs DR=i;MPTP cs DR=10*
CCCNC(=S)Nc1ccc(Oc2ccccc2)cc1,58*,/,4,0,-5,65*,
C[C@H]1CN([C@@H](C)CO)S(=O)(=O)c2ccc(-c3cncnc3)cc2O[C@H]1CN(C)C(=O)C1CC1,/,-1,/,/,/,/,
COC(=O)c1cccc(NC(=O)Nc2ccc(Cl)cc2)c1,77*,/,1,5,-11,92*,
CO[C@@H]1CN(C)C(=O)c2ccc(NC(=O)C3CCOCC3)cc2OC[C@H](C)N(Cc2cccnc2)C[C@@H]1C,/,0,/,/,/,/,
COc1cc(OC)cc(C(=O)NCc2ccc3c(c2)cc(C)n3C)c1,1,-1,55,-2,23,/,
c1ccc(-c2nc(NCc3cccnc3)c3ccccc3n2)cc1,0,-1,22,14,-7,/,
Cc1ccc(S(=O)(=O)N(C)C[C@@H]2Oc3ccc(NC(=O)C4CCCCC4)cc3CC(=O)N([C@H](C)CO)C[C@@H]2C)cc1,/,1,/,/,/,/,
S=C(NCc1ccco1)Nc1ccc(Oc2ccc(Cl)cc2)cc1,73*,-2,21,27,-6,90*,
CCOP(=O)(OCC)C(NC(=O)Nc1ccc(Cl)c(Cl)c1)c1ccccc1 (stereo not given),60*,/,7,0,5,56*,
NS(=O)(=O)c1ccc(CNC(=S)NCc2ccc(Cl)cc2)cc1,3,/,-2,28,-4,/,
COc1ccc(S(=O)(=O)Nc2ccc(Cc3ccncc3)cc2)cc1OC,66*,0,-8,-11,7,78*,
OC(COCc1cccs1)CN1CCN(c2cccc(C(F)(F)F)c2)CC1 (stereo not given),0,/,0,3,3,/,
O=C(O)c1ccc(CSc2nnc(SCc3ccccc3)s2)cc1,-1,/,2,3,11,/,
CC(C)NC(=O)N[C@@H]1CC[C@@H](CC(=O)NC2Cc3ccccc3C2)O[C@H]1CO,/,-3,/,/,/,/,
COc1ccc(S(=O)(=O)Nc2ccc3c(c2)C(=O)N([C@@H](C)CO)C[C@H](C)[C@H](CN(C)S(=O)(=O)c2cn(C)cn2)OCCCC[C@@H](C)O3)cc1,/,-1,/,/,/,/,
CC(=O)N(C)C[C@H]1Oc2cc(C#Cc3ccccc3F)ccc2S(=O)(=O)N([C@H](C)CO)C[C@H]1C,/,-2,/,/,/,/,
COc1cccc(OCC(O)CN2CCC(CN3C(=O)c4cccc5cccc(c45)C3=O)CC2)c1 (stereo not given),72*,6,-1,-22,8,50*,
COc1ccc(NCc2nc3ccccc3n2CCOc2ccc(C)cc2)cc1,70*,0,1,20,5,37*,
Cc1cccc(C)c1N1CCN(C(c2cc3ccccc3o2)c2nnnn2C(C)(C)C)CC1 (stereo not given),87*,/,14,/,6,57*,
Cc1cc(C(=O)CSc2nc3ccc(Cl)cc3[nH]2)c(C)n1Cc1ccco1,51*,2,2,-3,-3,53*,
O=c1[nH]nc(Cc2ccc(-c3ccc(Cl)cc3)o2)c2ccccc12,64*,/,-19,-19,3,20,MPTP abs DR=>100;MPTP cs DR=10*
CC1CCCCC1NC(=S)Nc1ccc(SC(F)F)cc1 (stereo not given),66*,/,1,23,-8,91*,
Cc1ccc(C)n1NC(=O)c1ccccc1[N+](=O)[O-],-1,-4,0,-10,-1,/,
N#Cc1cc(-c2cccc(Cl)c2)c[nH]c1=O,0,/,-4,-2,-10,/,
CCc1ccc2oc(C(=O)NCc3ccncc3)c(C)c2c1,69*,/,-11,0,4,22*,

# Source: PubChem
